PRMT1 FP inh – inhibitors of human PRMT1 | Q99873 | recombinant PRMT1, activity-based probe fluorescence polarization | inhibition, % at 2.79 µM | hit rate 1.3% among 370,000 | AID 652257;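 active = inhibition above about 21% made by adding two undisclosed values, limit read from the data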
ABHD5 PLIN5 PPI – blocks binding of human ABHD5 to perilipin-5; Q00G26+Q8WTS1; Split G. princeps luciferase complementation, luminescence, 4 h; inhibition, % at 4 µM; hit rate 0.78% among 360,000;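 active = inhibition above the mean inhibition across every tested compound plus 3 SD, cut at about 22% in these data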;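 note: 0% = DMSO only wells and the 100% control is not disclosed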
Rtt109 HAT inh – blocks Candida albicans Rtt109/Vps75 acetyltransferase activity; Q5AAJ8; purified Rtt109/Vps75, ThioGlo CoA-SH fluorescence, 4 h; inhibition, % at 34.9 µM; hit rate 0.16% among 330,000; AID 540336;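 active = inhibition of at least 50% in every replicate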
Target sequence (Q5AAJ8 whole entry, looked up): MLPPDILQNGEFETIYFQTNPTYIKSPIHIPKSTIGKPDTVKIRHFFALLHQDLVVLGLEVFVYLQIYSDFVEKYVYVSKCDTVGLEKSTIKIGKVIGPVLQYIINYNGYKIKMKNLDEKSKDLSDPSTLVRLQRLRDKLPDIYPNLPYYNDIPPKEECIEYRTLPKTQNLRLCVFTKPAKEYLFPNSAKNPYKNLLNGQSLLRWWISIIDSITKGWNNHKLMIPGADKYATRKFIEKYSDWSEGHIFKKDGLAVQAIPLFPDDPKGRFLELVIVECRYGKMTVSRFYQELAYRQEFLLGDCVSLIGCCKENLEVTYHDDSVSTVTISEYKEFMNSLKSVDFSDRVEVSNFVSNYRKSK
ALR inh – human ALR oxidase inhibition via reduced H2O2; P55789; purified ALR, DTT oxidation, H2O2 HRP-luminol luminescence; inhibition, % (no concentration beside the values); hit rate 3.8% among 290,000; AID 485317;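 active = mean replicate inhibition above about 79%, with every replicate also reaching it, limit read from the data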
Target sequence (P55789 whole entry, looked up): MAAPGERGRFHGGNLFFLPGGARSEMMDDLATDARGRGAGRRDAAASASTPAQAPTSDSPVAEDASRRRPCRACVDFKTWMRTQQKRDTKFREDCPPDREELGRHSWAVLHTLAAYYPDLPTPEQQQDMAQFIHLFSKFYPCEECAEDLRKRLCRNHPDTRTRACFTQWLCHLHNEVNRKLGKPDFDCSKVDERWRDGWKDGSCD
rCAG RNA binder – r(CAG) repeat RNA binding; TO-PRO-1 dye displacement fluorescence; inhibition, % at 3 µM; hit rate 1.3% among 370,000;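 active = inhibition above the plate cutoff, the mean of all test compounds on that plate plus 3 SD, cut at about 35% in these data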;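 note: 0% = DMSO alone and 100% = 100 µM mitoxantrone as full dye displacement; higher means more dye released from RNA so lower well fluorescence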
LANA-H2A inh – blocks KSHV LANA binding to histone H2A/H2B; cell-free LANA-H2A/H2B peptide, fluorescence polarization; Q9QR71; hit rate 0.6% among 320,000; AID 2629; inhibition, % (no concentration beside the values); in the data active = inhibition mostly above about 10%, no sharp cut-off; inactive = mostly below about 6.7%
rCAG bind conf – r(CAG) RNA repeat binding, confirmation; shares compounds with rCAG RNA binder; TO-PRO-1 dye displacement fluorescence; inhibition, % at 3 µM; hit rate 70% among 4,300; AID 652065;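 active = inhibition above a per-plate cutoff, the mean inhibition of sample wells plus 3 SD, cut at about 35% in these data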;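 note: loss of TO-PRO-1 fluorescence as compound displaces dye from 1x1 AA loop RNA; 0% = DMSO only wells and 100% = 100 µM mitoxantrone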
dCAG dye counter – DNA CAG dye complex inhibition counter-screen. inhibition, % at 3 µM. AID 652068. shares compounds with rCAG RNA binder. hit rate 94% among 4,300. d(CAG) DNA oligo TO-PRO-1 dye displacement, fluorescence;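 active = inhibition above its plate's cutoff, the mean test-well inhibition plus 3 SD, cut at about 4.8% in these data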;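 note: 0% = DNA dye mix with DMSO and 100% = 100 µM mitoxantrone; hits displace the dye from DNA and so lower well fluorescence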
Starred values were filed as active, the others as inactive; x = not tested or not shown. Shown are actives, neighbours in structure and some others; about 5.9% of the full set was active somewhere.

SMILES	PRMT1 FP inh	ABHD5 PLIN5 PPI	Rtt109 HAT inh	ALR inh	rCAG RNA binder	LANA-H2A inh	rCAG bind conf	dCAG dye counter
CC1(C(=O)NS(=O)(=O)c2ccc(C#N)cc2)CCN1C(=O)Cc1ccc(-c2ccccc2)cc1 (stereo not drawn)	2.9	-6.9	x	x	42.2*	x	42.6*	11.3*
N=C1/C(=C/c2cccs2)C(=O)N=C2SN=C(SCc3ccccc3)N12	-1.0	-0.2	13.4	95.6*	74.8*	-1.0	82.0*	49.8*
COc1ccc(-c2c(Cc3ccccc3)nc(NC(=O)c3ccccc3)n2Cc2ccc(OC)cc2OC)cc1	-3.8	x	x	x	10.6	x	x	x
O=C(OCc1cn(Cc2cccc(F)c2F)nn1)N1CCCC1	-5.3	x	x	x	0.4	x	x	x
CCOC(=O)C1C(=O)C=C(c2ccc([N+](=O)[O-])cc2)CC1c1ccccc1 (stereo not drawn)	-1.1	1.6	7.2	-6.0	-1.7	-0.7	x	x
C[N+]1(CCC(=O)c2ccccc2)CCCCC1	5.7	-1.6	-7.6	5.6	-2.4	0.8	x	x
Nc1[nH]c(C(=O)c2ccccc2)c(-c2ccc3ccccc3c2)c1C(=O)NC1CC1	-4.8	x	x	x	5.9	x	x	x
Cc1cc(Nc2cccc(Cl)c2)nc(-c2ccccc2O)n1	2.7	11.3	3.0	-1.6	36.4*	-6.0	23.8	10.0*
CCCCCCOC(=O)Nc1ccc(S(=O)(=O)Nc2cccc([N+](=O)[O-])c2)cc1	-4.3	-14.1	5.4	0.4	45.0*	-11.6	45.9*	13.6*
CCc1nc2nc(C)c(NS(=O)(=O)c3ccc(C4CCCCC4)cc3)c(=O)n2[nH]1	1.3	1.1	12.0	x	49.2*	-2.9	44.4*	14.0*
COc1cccc([C@@H]2CC=C(C(=O)O)[C@H](c3cccc(Cl)c3)N2S(=O)(=O)c2ccc(C)cc2)c1	1.9	-4.1	22.3	4.4	62.3*	2.3	62.9*	26.0*
COc1cccc([C@@H]2CC=C(C(=O)O)[C@H](c3ccc(F)cc3)N2S(=O)(=O)c2ccc(C)cc2)c1	0.4	-2.4	13.2	-5.6	45.5*	-1.4	37.1*	9.3*
CCc1ccc(NC(=O)C(C)OC(=O)c2ccc(NS(=O)(=O)c3ccc(C)c([N+](=O)[O-])c3)cc2)cc1 (stereo not drawn)	-0.2	-13.0	9.8	-3.9	85.5*	-0.2	82.5*	48.4*
Cc1ccc(S(=O)(=O)N2CCCc3nc(-c4ccc(Br)cc4)ccc32)cc1	-2.3	x	x	x	3.3	x	x	x
COc1cccc(CN2c3ccc(Br)cc3C(=O)CS2(=O)=O)c1	2.8	3.9	0.8	-3.1	52.4*	1.9	38.8*	15.7*
CCOc1ccc(OCCCC(=O)N(C)CC(=O)Nc2ccc(N3CCOCC3)cc2)cc1	-3.0	6.0	6.3	5.2	-3.5	-1.1	x	x
O=C(O)CN1C(=O)/C(=C\c2cc(Br)ccc2OCc2ccccc2F)SC1=S	17.6	-9.0	0.9	17.9	64.8*	-4.8	87.2*	60.6*
C[C@@H]1CCCN1[C@H]1CS(=O)(=O)N[C@@H]1COCc1ccccc1	-3.2	3.3	x	x	5.4	x	x	x
CS(=O)(=O)c1ccc2c(c1)sc1nc(=O)c(/C=C3/C=CC(=O)C(O)=C3)c(N)n12	20.1	2.0	7.1	90.0*	39.4*	1.7	48.2*	18.4*
COc1cc(C23CCCN(CCC(C(C)(C)C)C2)C32OCCO2)cc(OC)c1OC (stereo not drawn)	-3.4	-9.7	x	x	-0.8	x	x	x
O=C(CCCN1C(=O)/C(=C\c2cccs2)SC1=S)Nc1ccc(C(=O)O)cc1	3.4	13.7	-8.7	-15.9	39.0*	-2.4	29.9	7.8*
CCc1nnc(NS(=O)(=O)c2ccc(NC(=S)NC(=O)/C=C/c3ccc(F)cc3)cc2)s1	1.2	-1.6	2.8	x	85.3*	x	85.6*	59.5*
Cc1nnc(SC(C)C(=O)Nc2sc3c(c2C#N)CCCC3)[nH]c1=O (stereo not drawn)	2.8	2.4	14.2	20.6	10.5	-1.9	x	x
CC(C)CCCCCCCCc1cccc(O)c1C(=O)O	2.0	x	x	x	89.4*	x	86.5*	52.0*
OCC(CCc1c[nH]c2ccccc12)c1c[nH]c2ccccc12 (stereo not drawn)	15.2	x	x	x	6.4	x	x	x
SMILES	PRMT1 FP inh	ABHD5 PLIN5 PPI	Rtt109 HAT inh	ALR inh	rCAG RNA binder	LANA-H2A inh	rCAG bind conf	dCAG dye counter
O=C1N=c2ccc(Br)cc2=C1c1sc(=S)n(NS(=O)(=O)c2ccccc2)c1O	7.6	-23.2	3.1	x	81.3*	0.8	80.5*	49.7*
CCSc1nnc(-c2cccnc2)n1Cc1ccco1	5.2	11.6	3.9	6.3	2.4	-2.3	x	x
O=C(NC1CCCCN(Cc2cccc(F)c2)C1=O)c1ccc(F)cc1 (stereo not drawn)	1.7	x	x	x	2.6	x	x	x
O=C(CSc1ccc(Cl)cc1)c1ccco1	x	7.9	2.8	43.3	x	2.0	x	x
Cc1ccc(C(=O)N/C(=C\c2ccc(Br)cc2)c2nc(=S)[nH][nH]2)cc1	-0.1	-14.5	x	-13.0	41.2*	3.5	53.2*	23.3*
CCC(C(=O)Nc1ccccc1N1CCCC1)c1cccc(C)c1 (stereo not drawn)	-1.2	x	x	x	1.4	x	x	x
CCc1nnc(NS(=O)(=O)c2ccc(NC(=O)COc3ccc4ccccc4c3)cc2)s1	-1.6	-5.8	1.3	-17.5	30.2	-3.3	x	x
CN(C)S(=O)(=O)c1cc(C(=O)O)c(NC2CCCCC2)cc1Cl	-1.2	7.3	4.0	4.0	44.9*	5.3	30.8	6.2*
COc1ccc(/C=N/NC(=O)c2nn(-c3ccccc3)c(=O)c3c(N)scc23)cc1	22.1*	-41.6	-16.1	-59.6	42.4*	0.7	27.9	17.9*
CCN=C1NC(c2ccc(F)cc2)C(C(=O)OC)=C(C)N1Cc1ccccc1C(F)(F)F (stereo not drawn)	-4.6	x	x	x	3.8	x	x	x
O=C1CCCCC1C(Nc1ccc(Br)cc1)c1ccccc1 (stereo not drawn)	0.1	-6.4	-8.9	28.7	-1.8	-1.6	x	x
COc1ccccc1NS(=O)(=O)c1cc(C(=O)N2CCN(C/C=C/c3ccccc3)CC2)ccc1C	-5.1	5.3	7.6	-6.3	-0.3	-3.9	x	x
Cc1ccc(/C=C2\SC(=S)N(C3CCS(=O)(=O)C3)C2=O)o1 (stereo not drawn)	20.9	1.8	-4.6	-5.4	23.5	0.7	x	x
O=S(=O)(N=C(NS(=O)(=O)c1ccc(Cl)cc1)c1ccccc1)c1ccc(Cl)cc1	1.9	3.2	-0.9	4.1	54.9*	4.8	50.5*	13.2*
CCOc1cc(/C=C2/SC(=S)NC2=O)ccc1OC(=O)c1ccco1	5.1	12.1	6.6	97.9*	71.8*	6.4	78.9*	42.7*
COc1cc(C2Oc3cc(C4Oc5cc(O)cc(O)c5C(=O)C4O)ccc3OC2CO)ccc1O (stereo not drawn)	1.0	4.0	4.2	73.5	10.0	-4.4	x	x
